# Measurements from the supplement of paper PMC7366291.
# Where a name gives a salt, the structure may show the parent alone. ± gives the standard deviation or the standard deviation of the averaged measurements.
# Key:
# Conditions in all cases: 25 µM; exposure: 24-48 hpf
# [1] = tested on: Danio rerio Tg(wt1b:EGFP) embryo, pronephros; test: glomerular separation, fold change vs DMSO control; higher = glomeruli further apart (abnormal)
# Method in brief: (§1)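 In HEPES-buffered E3 with 0.003% PTU and 0.5% DMSO, dechorionated Tg(wt1b:EGFP) zebrafish embryos were exposed to 25 μM compound from 24 to 48 hpf at 28.5°C. Pronephroi were then imaged dorsally at 470 nm in 10 z-slices, in 96-well plates filled with agarose. On maximum projections, a Fiji macro turned 16 manually placed reference points into distances and angles, and values more than 2 SD from the feature mean were excluded. Features are fold changes relative to the mean of DMSO-treated embryos from the same day.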
# [2] = tested on: Danio rerio Tg(wt1b:EGFP) embryo, pronephros; test: glomerular width (mean of left and right), fold change vs DMSO control; higher = wider glomerulus
# Method in brief: as §1
# [3] = tested on: Danio rerio Tg(wt1b:EGFP) embryo, pronephros; test: fraction of imaged embryos annotated as normal kidney; higher = less nephrotoxic; extreme values may be limits of the assay
# Method in brief: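 Embryos of the Tg(wt1b:EGFP) zebrafish line were dechorionated and held in 12-well plates with 25 μM compound in 0.5% DMSO and 5 mM HEPES-buffered E3 containing 0.003% PTU, from 24 to 48 hpf at 28.5°C. Larvae were then anaesthetised with tricaine, set dorsal side up in agarose-filled 96-well plates, and their pronephroi imaged by widefield fluorescence at 470 nm over 10 z-slices. Each value is the fraction of embryos per treatment placed in the normal-kidney category after manual annotation of maximum projections.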
# [4] = tested on: Danio rerio Tg(wt1b:EGFP) embryo, pronephros; test: pronephric angle neck segment to proximal convoluted tubule (mean of left and right), fold change vs DMSO control; higher = larger pronephric angle
# Method in brief: as §1
SMILES,glomerular separation [1],glomerular width [2],fraction of imaged embryos annotated as normal kidney [3],pronephric angle neck segment [4]
O=C1CN(/N=C/c2ccc(-c3ccc([N+](=O)[O-])cc3)o2)C(=O)N1 [Dantrolene sodium salt],1.46 ± 0.66,0.974 ± 0.084,0.833,1.02 ± 0.016
CCCNCC(O)COc1ccccc1C(=O)CCc1ccccc1 (stereo not given) [Propafenone hydrochloride],1.06 ± 0.39,1.05 ± 0.0038,0.818,1.13 ± 0.035
COc1nc(C)nc(Cl)c1NC1=NCCN1 [Moxonidine],1.07 ± 0.47,1.01 ± 0.011,1,0.96 ± 0.0097
N=C(N)NCc1cccc(I)c1 [Iobenguane sulfate],0.901 ± 0.19,1.02 ± 0.015,1,1.02 ± 0.035
COc1ccc(CC2c3cc(OC)c(OC)cc3CC[N+]2(C)CCC(=O)OCCCCCOC(=O)CC[N+]2(C)CCc3cc(OC)c(OC)cc3C2Cc2ccc(OC)c(OC)c2)cc1OC (stereo not given) [Atracurium besylate],1.2 ± 0.6,0.944 ± 0.012,0.917,0.954 ± 0.016
CCn1cc(C(=O)O)c(=O)c2cc(F)c(N3CCNCC3)nc21 [Enoxacin],0.719 ± 0.29,0.9596 ± 0.0034,0.727,1.06 ± 0.017
CO[C@H]1/C=C/O[C@@]2(C)Oc3c(C)c(O)c4c(O)c(c(/C=N/N5CCN(C)CC5)c(O)c4c3C2=O)NC(=O)/C(C)=C\C=C\[C@H](C)[C@H](O)[C@@H](C)[C@@H](O)[C@@H](C)[C@H](OC(C)=O)[C@@H]1C [Rifampicin],1.08 ± 0.28,1.02 ± 0.018,0.833,0.991 ± 0.022
CC(=O)O[C@]1(C(C)=O)CC[C@H]2[C@@H]3C=C(C)C4=CC(=O)CC[C@@H]4[C@H]3CC[C@@]21C [Nomegestrol acetate],1.02 ± 0.29,0.953 ± 0.054,0.909,1.131 ± 0.0084
COC(c1ccccc1)(c1ccccc1)[C@H](Oc1nc(C)cc(C)n1)C(=O)O [Ambrisentan],0.883 ± 0.35,0.873 ± 0.017,0.833,1.09 ± 0.018
CCN(CC)CCOC(=O)C1(C2CCCCC2)CCCCC1 [Dicyclomine hydrochloride],1.3 ± 0.41,1.12 ± 0.03,0.727,1.16 ± 0.077
CN(C)CC/C=C1/c2ccccc2Sc2ccc(Cl)cc21 [Chlorprothixene hydrochloride],0.89 ± 0.23,1.034 ± 1.4e-05,0.727,1.04 ± 0.074
CC1(C)S[C@@H]2[C@H](NC(=O)[C@H](NC(=O)N3CCNC3=O)c3ccccc3)C(=O)N2[C@H]1C(=O)O [Azlocillin sodium salt],0.819 ± 0.3,1.01 ± 0.023,0.5,0.928 ± 0.015
C[C@H]1c2cccc(O)c2C(=O)C2=C(O)[C@]3(O)C(=O)C(C(N)=O)=C(O)[C@@H](N(C)C)[C@@H]3[C@@H](O)[C@@H]21 [Doxycycline hydrochloride],1.09 ± 0.26,1.02 ± 0.055,0.833,1.034 ± 0.01
CC(c1cc2ccccc2s1)N(O)C(N)=O (stereo not given) [Zileuton],1.25 ± 0.57,0.993 ± 0.02,0.667,1.11 ± 0.072
COCCCC/C(=N\OCCN)c1ccc(C(F)(F)F)cc1 [Fluvoxamine maleate],1.05 ± 0.39,0.91 ± 0.015,1,0.996 ± 0.018
CCN1C(=O)NC(c2ccccc2)C1=O (stereo not given) [Ethotoin],0.796 ± 0.17,0.998 ± 0.037,0.917,0.942 ± 0.014
CC1CC(OC(=O)C(O)c2ccccc2)CC(C)(C)N1C (stereo not given) [Eucatropine hydrochloride],0.748 ± 0.31,0.975 ± 0.042,0.917,0.9583 ± 0.0057
CN(C)CCC(c1ccc(Cl)cc1)c1ccccn1 (stereo not given) [Chlorpheniramine maleate],1.56 ± 0.77,1.04 ± 0.042,0.667,0.969 ± 0.0027
CN(Cc1ccc(C(C)(C)C)cc1)Cc1cccc2ccccc12 [Butenafine Hydrochloride],0.932 ± 0.4,0.9818 ± 0.007,0.909,1.05 ± 0.12
C[C@H]1[C@H](NC(=O)/C(=N\OC(C)(C)C(=O)O)c2csc(N)n2)C(=O)N1S(=O)(=O)O [Aztreonam],0.857 ± 0.2,1.143 ± 0.0015,0.917,0.9634 ± 0.0095
Cc1nnc(NS(=O)(=O)c2ccc(N)cc2)s1 [Sulfamethizole],0.838 ± 0.34,1.06 ± 0.087,0.667,1.06 ± 0.028
CC(C)COCC(CN(Cc1ccccc1)c1ccccc1)N1CCCC1 (stereo not given) [Bepridil hydrochloride],0.94 ± 0.41,1.03 ± 0.03,0.818,0.993 ± 0.033
O=C(CCNNC(=O)c1ccncc1)NCc1ccccc1 [Nialamide],1.06 ± 0.4,0.97 ± 0.056,0.583,0.99 ± 0.061
CC=CC(=O)N(CC)c1ccccc1C [Crotamiton],0.867 ± 0.16,0.96 ± 0.038,1,1 ± 0.019
Cc1cc(C2CCCCC2)n(O)c(=O)c1 [Ciclopirox ethanolamine],6.61 ± 0.93,0.503 ± 0.058,0,1.68 ± 0.05

SMILES,glomerular separation [1],glomerular width [2],fraction of imaged embryos annotated as normal kidney [3],pronephric angle neck segment [4]
C[C@@](Cc1ccc(O)c(O)c1)(NN)C(=O)O [Carbidopa],1.24 ± 0.38,1.0027 ± 0.00014,0.833,1.047 ± 0.0029
Cc1c(-c2ccccc2)oc2c(C(=O)OCCN3CCCCC3)cccc2c1=O [Flavoxate hydrochloride],1.17 ± 0.37,1.08 ± 0.037,0.75,1.06 ± 0.02
C/C(=C\C(=O)OCCCCCCCCC(=O)O)C[C@@H]1OC[C@H](C[C@@H]2O[C@H]2[C@@H](C)[C@H](C)O)[C@@H](O)[C@H]1O [Mupirocin],0.88 ± 0.41,1.01 ± 0.013,0.75,0.985 ± 0.046
CC1=C(CC(=O)O)c2cc(F)ccc2/C1=C\c1ccc([S+](C)[O-])cc1 (stereo not given) [Sulindac],0.735 ± 0.15,0.8774 ± 0.0075,0.667,1.0374 ± 0.00064
Cc1cnc(C(=O)NCCc2ccc(S(=O)(=O)NC(=O)NC3CCCCC3)cc2)cn1 [Glipizide],0.984 ± 0.34,1.056 ± 0.0043,0.833,0.944 ± 0.021
CC(Oc1c(Cl)cccc1Cl)C1=NCCN1 (stereo not given) [Lofexidine],1.06 ± 0.22,0.9921 ± 0.0057,0.833,0.96 ± 0.028
CCCCC(=O)O[C@H]1CC[C@H]2[C@@H]3CCc4cc(O)ccc4[C@H]3CC[C@]12C [Estradiol Valerate],1.02 ± 0.37,0.925 ± 0.016,0.583,1.134 ± 0.0028
CCN[C@H]1CN(CCCOC)S(=O)(=O)c2sc(S(N)(=O)=O)cc21 [Brinzolamide],1.47 ± 0.71,1.053 ± 0.0011,0.5,1.1 ± 0.069
COC(=O)[C@H]1[C@H]2C[C@@H]3c4[nH]c5cc(OC)ccc5c4CCN3C[C@H]2C[C@@H](OC(=O)c2cc(OC)c(OC)c(OC)c2)[C@@H]1OC [Reserpine],0.705 ± 0.29,0.995 ± 0.061,0.917,1.0157 ± 3.5e-05
NS(=O)(=O)c1cc2c(cc1Cl)NC(CC1CCCC1)NS2(=O)=O (stereo not given) [Cyclopenthiazide],0.818 ± 0.23,0.935 ± 0.03,1,1 ± 0.012
C[C@H]1O[C@H](O[C@H]2[C@H](O)[C@@H](O)[C@@H](O[C@H]3[C@H](O)[C@@H](O)C(O)O[C@@H]3CO)O[C@@H]2CO)[C@H](O)[C@@H](O)[C@@H]1N[C@H]1C=C(CO)[C@@H](O)[C@H](O)[C@H]1O (stereo not given in full) [Acarbose],0.951 ± 0.24,0.879 ± 0.1,0.833,1.02 ± 0.014
CN(C)CCC=C1c2ccccc2COc2ccccc21 [Doxepin hydrochloride],0.925 ± 0.22,0.99 ± 0.035,0.917,1.01 ± 0.076
C#C[C@]1(O)CC[C@H]2[C@@H]3CCc4cc(O)ccc4[C@H]3CC[C@@]21C [Ethinylestradiol],1.64 ± 0.76,0.823 ± 0.015,0.667,1.3 ± 0.015
Cc1cc2c(cc1S(N)(=O)=O)S(=O)(=O)CCC2 [Meticrane],0.987 ± 0.28,0.9447 ± 0.0016,0.917,1.01 ± 0.04
O=c1[nH]cnc2c1ncn2[C@H]1CC[C@@H](CO)O1 [Didanosine],1.24 ± 0.56,1.06 ± 0.052,0.7,0.972 ± 0.041
CNCCC(Oc1ccccc1OC)c1ccccc1 (stereo not given) [Nisoxetine hydrochloride],0.972 ± 0.43,0.94 ± 0.013,0.833,1.06 ± 0.022
Nc1ccc(S(=O)(=O)Nc2cnc3ccccc3n2)cc1 [Sulfaquinoxaline sodium salt],0.886 ± 0.3,0.97 ± 0.033,1,1.09 ± 0.012
CN(C)CCOC(c1ccccc1)c1ccccc1.Cn1c(=O)c2[nH]c(Cl)nc2n(C)c1=O [Dimenhydrinate],1.31 ± 0.54,1.05 ± 0.054,0.917,1.029 ± 0.0072
CN(CCOc1ccc(CC2SC(=O)NC2=O)cc1)c1ccccn1 (stereo not given) [Rosiglitazone Hydrochloride],1.04 ± 0.39,0.964 ± 0.03,0.833,0.9727 ± 0.0063
C=C(NC(=O)C(=C)NC(=O)c1csc(C2=N[C@@H]3c4csc(n4)[C@H]4NC(=O)c5csc(n5)[C@H]([C@](C)(O)[C@@H](C)O)NC(=O)[C@H]5CSC(=N5)/C(=C/C)NC(=O)[C@H]([C@@H](C)O)NC(=O)c5csc(n5)[C@]3(CC2)NC(=O)[C@H](C)NC(=O)C(=C)NC(=O)[C@H](C)NC(=O)[C@H]([C@@H](C)CC)N[C@@H]2C=Cc3c([C@H](C)O)cc(nc3[C@H]2O)C(=O)O[C@@H]4C)n1)C(N)=O [Thiostrepton],1.02 ± 0.32,1.02 ± 0.056,0.917,1.01 ± 0.12
O=C(O)CCCC[C@@H]1SC[C@@H]2NC(=O)N[C@@H]21 [Biotin],0.993 ± 0.31,0.993 ± 0.043,0.917,1.02 ± 0.066
OC(CCN1CCCCC1)(c1ccccc1)C1CC2C=CC1C2 (stereo not given) [Biperiden hydrochloride],1.06 ± 0.13,1.02 ± 0.047,0.917,1.01 ± 0.022
CCCCC[C@H](O)/C=C/[C@@H]1[C@@H](C/C=C\CCCC(=O)O)[C@@H](O)C[C@H]1O [Dinoprost trometamol],0.881 ± 0.18,1.01 ± 0.064,0.833,0.975 ± 0.043
COC(=O)C1=C(C)NC(C)=C(C(=O)OC)C1c1ccccc1[N+](=O)[O-] [Nifedipine],1.1 ± 0.54,1.05 ± 0.077,0,1.33 ± 0.09
CN(C)CCCOc1nn(Cc2ccccc2)c2ccccc12 [Benzydamine hydrochloride],1.24 ± 0.21,1.03 ± 0.035,1,0.9939 ± 0.0028
